Reference: the supplement of paper PMC10849652
About 7,900 targets were measured; listed, in parts, are those with a hit and a random draw of the rest. About 0.6% of all pairs of compound and target were hits.

Columns and labels:
Test in all cases: log2 fold change, soluble protein after heating vs DMSO (PISA); higher = thermal stabilisation; K562 cells, 10 uM, 30 min; active = over 0.2 and 3.5 SD of the protein, either way, in both replicates (recomputed)
[1] = compound: CN1CCN(CCOc2cc(OC3CCOCC3)c3c(Nc4c(Cl)ccc5c4OCO5)ncnc3c2)CC1 [saracatinib]
Outline: (§1)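 Thermal stability values are relative to control samples and come from duplicates. They are expressed as log2 fold changes. For measurement, K562 cells (2×10^6 cells/mL) received 10 μM compound for 30 min, and aliquots were heated for 3 min over 48°C-58°C, pooled, and extracted at 4°C in PBS with 0.5% NP-40. Soluble protein, the supernatant after 21,000xg for 90 min, was quantified by TMTpro 16plex LC-MS/MS with equalised channel sums.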

[2] = compound: CN1CCN(c2nc(C3=C(c4c[nH]c5ccccc45)C(=O)NC3=O)c3ccccc3n2)CC1 [sotrastaurin]
Outline: as §1

[3] = compound: CN1CC[C@H](c2c(O)cc(O)c3c(=O)cc(-c4ccccc4Cl)oc23)[C@H](O)C1 [alvocidib]
Outline: as §1

[4] = compound: CN1CCc2c(c3ccccc3n2Cc2ccc(C(=O)NO)cc2)C1 [Tubastatin A]
Outline: as §1

[5] = compound: CNC(=O)C1=CC=CC=C1NC2=NC(=NC=C2Cl)NC3=C(C=C(C=C3)N4CCOCC4)OC
Outline: as §1

[6] = compound: CNC(=O)c1ccc(Nc2ncc(C(F)(F)F)c(NCc3nccnc3N(C)S(C)(=O)=O)n2)cc1 [defactinib]
Outline: as §1

[7] = compound: CNCc1ccc(-c2[nH]c3cc(F)cc4c3c2CCNC4=O)cc1 [rucaparib]
Outline: as §1

[8] = compound: CNc1nc(-c2ccc3c(N)n[nH]c3c2)cc(N2C[C@@H](C(=O)NC3CCCCC3)CC[C@H]2C)n1
Outline: as §1

[9] = compound: COC(=O)N[C@@H](C)CNc1nccc(-c2cn(C(C)C)nc2-c2cc(Cl)cc(NS(C)(=O)=O)c2F)n1 [encorafenib]
Outline: as §1

[10] = compound: COC(=O)[C@H](CCSC)NC(=O)C1=C(C=C(C=C1)NC[C@H](CS)N)C2=CC=CC=C2
Outline: as §1

[11] = compound: COC1=CC=C(C=C1)CN2C=CC3=C2C=C(C=C3)C(=O)NO
Outline: as §1

[12] = compound: CON(C)C(=O)N1N=C(c2cc(F)ccc2F)S[C@@]1(CCCN)c1ccccc1 [filanesib]
Outline: as §1

[13] = compound: CO[C@H]1C[C@@H]2CC[C@@H](C)[C@@](O)(O2)C(=O)C(=O)N2CCCC[C@H]2C(=O)O[C@H]([C@H](C)C[C@@H]2CC[C@H](n3cnnn3)[C@H](OC)C2)CC(=O)[C@H](C)/C=C(\C)[C@@H](O)[C@@H](OC)C(=O)[C@H](C)C[C@H](C)/C=C/C=C/C=C/1C [zotarolimus]
Outline: as §1

[14] = compound: COc1cc(C(=O)O)ccc1NC(=O)[C@@H]1N[C@@H](CC(C)(C)C)[C@](C#N)(c2ccc(Cl)cc2F)[C@H]1c1cccc(Cl)c1F [idasanutlin]
Outline: as §1

[15] = compound: COc1cc(Nc2ncc3c(n2)-c2ccc(Cl)cc2C(c2c(F)cccc2OC)=NC3)ccc1C(=O)O [alisertib]
Outline: as §1

[16] = compound: COc1cc2nc(-c3cc(F)ccc3O)nc(N[C@@H]3CNC[C@H]3C(C)(C)O)c2cc1OC
Outline: as §1

[17] = compound: COc1cc2ncnc(Nc3ccc(F)c(Cl)c3)c2cc1OCCCN1CCOCC1 [gefitinib]
Outline: as §1

[18] = compound: COc1cccc2cc(-c3nc([C@H]4CC[C@H](C(=O)O)CC4)n4ncnc(N)c34)[nH]c12
Outline: as §1

[19] = compound: CS(=O)(=O)CCNCc1ccc(-c2ccc3ncnc(Nc4ccc(OCc5cccc(F)c5)c(Cl)c4)c3c2)o1 [lapatinib]
Outline: as §1

[20] = compound: CS(=O)(=O)N1CCN(Cc2cc3nc(-c4cccc5[nH]ncc45)nc(N4CCOCC4)c3s2)CC1 [pictilisib]
Outline: as §1

Measured: log2 fold change

PDPK1 (UniProt O15530)
inactive: [1] -0.008 | [2] 0.034 | [3] -0.075 | [4] 0.023 | [5] -0.064 | [6] -0.025 | [7] -0.056 | [9] 0.041 | [10] 0 | [11] -0.015 | [12] -0.097 | [13] 0.04 | [14] -0.048 | [15] -0.017 | [16] 0.011 | [17] -0.028 | [18] 0.01 | [19] -0.058 | [20] -0.179
active: [8] 0.385

PSMD2 (UniProt Q13200)
Sequence of UniProt Q13200 (Q13200 whole entry, looked up): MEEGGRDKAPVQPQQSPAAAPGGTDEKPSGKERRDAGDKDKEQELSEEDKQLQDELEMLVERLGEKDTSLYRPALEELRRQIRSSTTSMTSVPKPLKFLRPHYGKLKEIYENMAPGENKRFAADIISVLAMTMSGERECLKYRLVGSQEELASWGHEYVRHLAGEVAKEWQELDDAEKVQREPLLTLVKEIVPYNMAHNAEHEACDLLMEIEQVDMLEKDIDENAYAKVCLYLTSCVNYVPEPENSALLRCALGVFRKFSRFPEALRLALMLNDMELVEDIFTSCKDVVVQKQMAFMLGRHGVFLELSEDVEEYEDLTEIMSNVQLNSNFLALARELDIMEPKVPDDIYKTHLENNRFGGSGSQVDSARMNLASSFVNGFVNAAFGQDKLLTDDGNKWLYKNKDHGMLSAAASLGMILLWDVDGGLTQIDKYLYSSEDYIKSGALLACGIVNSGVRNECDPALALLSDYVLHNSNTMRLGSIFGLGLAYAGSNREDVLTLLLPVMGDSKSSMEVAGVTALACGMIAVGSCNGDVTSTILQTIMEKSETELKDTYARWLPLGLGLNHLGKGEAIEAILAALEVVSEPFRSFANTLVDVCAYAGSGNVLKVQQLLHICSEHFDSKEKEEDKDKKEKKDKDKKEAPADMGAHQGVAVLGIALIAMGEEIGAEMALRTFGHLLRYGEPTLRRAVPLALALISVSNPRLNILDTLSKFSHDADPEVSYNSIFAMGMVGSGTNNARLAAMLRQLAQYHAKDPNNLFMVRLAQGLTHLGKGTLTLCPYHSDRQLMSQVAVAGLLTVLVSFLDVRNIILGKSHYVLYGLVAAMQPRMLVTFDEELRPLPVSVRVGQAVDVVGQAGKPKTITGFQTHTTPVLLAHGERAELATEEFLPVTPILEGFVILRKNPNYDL
inactive: [1] -0.047 | [2] -0.029 | [3] 0.048 | [4] -0.014 | [5] -0.033 | [6] 0.061 | [7] 0.035 | [8] 0.01 | [9] 0.051 | [10] 0.012 | [11] -0.036 | [12] 0.051 | [13] -0.015 | [14] 0.039 | [15] -0.089 | [16] -0.071 | [17] -0.043 | [18] -0.053 | [19] 0.077 | [20] -0.059

PTRH2 (UniProt Q9Y3E5)
Sequence of UniProt Q9Y3E5 (Q9Y3E5 whole entry, looked up): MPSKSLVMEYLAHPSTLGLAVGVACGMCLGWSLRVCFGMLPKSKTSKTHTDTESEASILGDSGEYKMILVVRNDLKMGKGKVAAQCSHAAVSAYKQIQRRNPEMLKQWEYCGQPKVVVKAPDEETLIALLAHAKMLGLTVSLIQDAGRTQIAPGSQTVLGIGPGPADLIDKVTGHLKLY
inactive: [1] -0.008 | [2] 0.027 | [3] -0.09 | [4] -0.052 | [5] 0.148 | [6] -0.009 | [7] -0.002 | [8] -0.051 | [9] 0.017 | [10] 0 | [12] -0.033 | [13] 0.01 | [14] -0.076 | [15] -0.009 | [16] 0.07 | [17] 0.015 | [18] 0.001 | [19] 0.012 | [20] -0.005
active: [11] 0.403

PIP4K2A (UniProt P48426)
Sequence of UniProt P48426 (P48426 whole entry, looked up): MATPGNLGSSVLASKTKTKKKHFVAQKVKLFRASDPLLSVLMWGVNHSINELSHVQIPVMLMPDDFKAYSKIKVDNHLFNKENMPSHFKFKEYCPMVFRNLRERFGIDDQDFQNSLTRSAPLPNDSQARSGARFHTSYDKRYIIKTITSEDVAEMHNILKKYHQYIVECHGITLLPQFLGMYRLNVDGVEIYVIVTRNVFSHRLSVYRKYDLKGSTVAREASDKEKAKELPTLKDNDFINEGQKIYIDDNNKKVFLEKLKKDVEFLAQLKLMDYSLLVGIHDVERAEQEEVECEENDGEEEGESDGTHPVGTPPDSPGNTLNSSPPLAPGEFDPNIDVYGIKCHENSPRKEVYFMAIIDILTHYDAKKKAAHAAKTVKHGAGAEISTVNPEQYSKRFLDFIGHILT
active: [16] 0.379
inactive: [1] 0.048 | [2] 0.011 | [3] 0.131 | [4] -0.001 | [5] 0.084 | [6] 0.166 | [7] 0.013 | [8] -0.132 | [9] 0.1 | [10] -0.056 | [11] 0.022 | [12] 0.006 | [13] -0.002 | [14] -0.11 | [15] -0.018 | [17] 0.017 | [18] 0.314 | [19] -0.054 | [20] 0.132

PIP4K2B (UniProt P78356)
Sequence of UniProt P78356 (P78356 whole entry, looked up): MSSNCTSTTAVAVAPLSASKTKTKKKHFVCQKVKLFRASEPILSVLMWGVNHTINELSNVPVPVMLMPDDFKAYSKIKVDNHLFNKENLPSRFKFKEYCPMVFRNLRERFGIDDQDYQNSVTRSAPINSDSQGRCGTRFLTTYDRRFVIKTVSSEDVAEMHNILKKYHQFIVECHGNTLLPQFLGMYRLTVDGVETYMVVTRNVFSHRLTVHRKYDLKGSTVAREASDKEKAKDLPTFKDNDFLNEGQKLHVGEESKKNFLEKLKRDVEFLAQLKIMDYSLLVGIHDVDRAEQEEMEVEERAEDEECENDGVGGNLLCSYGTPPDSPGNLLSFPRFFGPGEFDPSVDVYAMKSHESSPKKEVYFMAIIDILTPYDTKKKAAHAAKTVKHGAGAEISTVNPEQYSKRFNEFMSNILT
active: [16] 0.379
inactive: [1] -0.021 | [2] -0.088 | [3] 0.204 | [4] 0.022 | [5] 0.179 | [6] 0.176 | [7] -0.035 | [8] -0.083 | [9] 0.049 | [10] -0.108 | [11] 0.028 | [12] -0.146 | [13] 0.025 | [14] -0.104 | [15] -0.045 | [17] 0.035 | [18] 0.207 | [19] -0.026 | [20] 0.022

PSMC2 (UniProt P35998)
inactive: [1] -0.024 | [2] -0.03 | [3] 0.046 | [4] -0.01 | [5] -0.014 | [6] 0.061 | [7] 0.033 | [8] 0.035 | [9] 0.018 | [10] 0.001 | [11] -0.076 | [12] 0.049 | [13] -0.03 | [14] 0.033 | [15] -0.05 | [16] -0.034 | [17] -0.051 | [18] -0.05 | [19] 0.059 | [20] -0.067

PNPLA8 (UniProt Q9NP80)
inactive: [1] 0.022 | [2] 0.052 | [3] 0.037 | [4] -0.009 | [5] -0.021 | [6] -0.051 | [7] 0.038 | [8] -0.016 | [9] 0.026 | [10] -0.01 | [11] -0.061 | [12] 0.006 | [13] -0.077 | [14] -0.072 | [15] -0.053 | [16] -0.125 | [17] 0.032 | [18] 0.047 | [19] -0.022 | [20] 0.118

PLA2G15 (UniProt Q8NCC3)
Sequence of UniProt Q8NCC3 (Q8NCC3 whole entry, looked up): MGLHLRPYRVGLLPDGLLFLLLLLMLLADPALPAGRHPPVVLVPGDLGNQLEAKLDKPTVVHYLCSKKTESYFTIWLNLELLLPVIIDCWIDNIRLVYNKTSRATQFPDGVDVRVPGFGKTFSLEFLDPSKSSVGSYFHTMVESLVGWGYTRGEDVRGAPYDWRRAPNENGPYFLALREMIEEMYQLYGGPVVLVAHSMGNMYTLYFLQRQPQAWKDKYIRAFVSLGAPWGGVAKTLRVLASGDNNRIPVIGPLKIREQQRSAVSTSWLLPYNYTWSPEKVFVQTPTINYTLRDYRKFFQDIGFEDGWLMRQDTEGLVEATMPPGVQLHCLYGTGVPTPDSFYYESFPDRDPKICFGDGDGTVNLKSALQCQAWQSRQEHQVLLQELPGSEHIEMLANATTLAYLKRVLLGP
inactive: [1] -0.052 | [2] -0.095 | [3] 0.028 | [4] 0.036 | [5] 0.065 | [6] 0.012 | [7] -0.064 | [8] -0.036 | [9] 0.176 | [10] -0.018 | [11] -0.041 | [12] -0.076 | [13] -0.007 | [14] 0.01 | [15] 0.095 | [16] 0.03 | [17] 0.001 | [18] 0.056 | [19] -0.001 | [20] -0.01

POMK (UniProt Q9H5K3)
Sequence of UniProt Q9H5K3 (Q9H5K3 whole entry, looked up): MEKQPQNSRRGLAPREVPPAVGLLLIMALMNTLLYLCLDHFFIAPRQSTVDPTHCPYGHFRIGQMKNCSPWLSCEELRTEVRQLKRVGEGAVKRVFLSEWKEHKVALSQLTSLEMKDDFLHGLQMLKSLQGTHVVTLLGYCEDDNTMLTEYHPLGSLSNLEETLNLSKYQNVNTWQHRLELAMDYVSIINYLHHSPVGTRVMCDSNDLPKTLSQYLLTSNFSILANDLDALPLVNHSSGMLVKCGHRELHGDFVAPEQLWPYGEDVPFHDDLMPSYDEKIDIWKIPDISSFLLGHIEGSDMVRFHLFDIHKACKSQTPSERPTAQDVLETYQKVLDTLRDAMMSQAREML
inactive: [1] -0.047 | [2] 0.007 | [3] -0.083 | [4] 0.021 | [5] 0.022 | [6] 0.024 | [7] 0.168 | [8] -0.052 | [9] 0.089 | [10] -0.056 | [11] -0.025 | [12] -0.019 | [13] -0.101 | [14] -0.017 | [15] 0.077 | [16] -0.037 | [17] -0.02 | [18] 0.04 | [19] 0.067 | [20] 0.077

PIGT (UniProt Q969N2)
inactive: [1] -0.024 | [2] -0.023 | [3] -0.021 | [4] -0.052 | [5] 0.029 | [6] 0.012 | [7] -0.002 | [8] 0.013 | [9] 0.048 | [10] -0.015 | [11] -0.004 | [12] 0 | [13] 0.012 | [14] -0.02 | [15] -0.081 | [16] 0.046 | [17] -0.006 | [18] -0.013 | [19] 0.027 | [20] -0.007

PSME4 (UniProt Q14997)
Sequence of UniProt Q14997 (Q14997 whole entry, looked up): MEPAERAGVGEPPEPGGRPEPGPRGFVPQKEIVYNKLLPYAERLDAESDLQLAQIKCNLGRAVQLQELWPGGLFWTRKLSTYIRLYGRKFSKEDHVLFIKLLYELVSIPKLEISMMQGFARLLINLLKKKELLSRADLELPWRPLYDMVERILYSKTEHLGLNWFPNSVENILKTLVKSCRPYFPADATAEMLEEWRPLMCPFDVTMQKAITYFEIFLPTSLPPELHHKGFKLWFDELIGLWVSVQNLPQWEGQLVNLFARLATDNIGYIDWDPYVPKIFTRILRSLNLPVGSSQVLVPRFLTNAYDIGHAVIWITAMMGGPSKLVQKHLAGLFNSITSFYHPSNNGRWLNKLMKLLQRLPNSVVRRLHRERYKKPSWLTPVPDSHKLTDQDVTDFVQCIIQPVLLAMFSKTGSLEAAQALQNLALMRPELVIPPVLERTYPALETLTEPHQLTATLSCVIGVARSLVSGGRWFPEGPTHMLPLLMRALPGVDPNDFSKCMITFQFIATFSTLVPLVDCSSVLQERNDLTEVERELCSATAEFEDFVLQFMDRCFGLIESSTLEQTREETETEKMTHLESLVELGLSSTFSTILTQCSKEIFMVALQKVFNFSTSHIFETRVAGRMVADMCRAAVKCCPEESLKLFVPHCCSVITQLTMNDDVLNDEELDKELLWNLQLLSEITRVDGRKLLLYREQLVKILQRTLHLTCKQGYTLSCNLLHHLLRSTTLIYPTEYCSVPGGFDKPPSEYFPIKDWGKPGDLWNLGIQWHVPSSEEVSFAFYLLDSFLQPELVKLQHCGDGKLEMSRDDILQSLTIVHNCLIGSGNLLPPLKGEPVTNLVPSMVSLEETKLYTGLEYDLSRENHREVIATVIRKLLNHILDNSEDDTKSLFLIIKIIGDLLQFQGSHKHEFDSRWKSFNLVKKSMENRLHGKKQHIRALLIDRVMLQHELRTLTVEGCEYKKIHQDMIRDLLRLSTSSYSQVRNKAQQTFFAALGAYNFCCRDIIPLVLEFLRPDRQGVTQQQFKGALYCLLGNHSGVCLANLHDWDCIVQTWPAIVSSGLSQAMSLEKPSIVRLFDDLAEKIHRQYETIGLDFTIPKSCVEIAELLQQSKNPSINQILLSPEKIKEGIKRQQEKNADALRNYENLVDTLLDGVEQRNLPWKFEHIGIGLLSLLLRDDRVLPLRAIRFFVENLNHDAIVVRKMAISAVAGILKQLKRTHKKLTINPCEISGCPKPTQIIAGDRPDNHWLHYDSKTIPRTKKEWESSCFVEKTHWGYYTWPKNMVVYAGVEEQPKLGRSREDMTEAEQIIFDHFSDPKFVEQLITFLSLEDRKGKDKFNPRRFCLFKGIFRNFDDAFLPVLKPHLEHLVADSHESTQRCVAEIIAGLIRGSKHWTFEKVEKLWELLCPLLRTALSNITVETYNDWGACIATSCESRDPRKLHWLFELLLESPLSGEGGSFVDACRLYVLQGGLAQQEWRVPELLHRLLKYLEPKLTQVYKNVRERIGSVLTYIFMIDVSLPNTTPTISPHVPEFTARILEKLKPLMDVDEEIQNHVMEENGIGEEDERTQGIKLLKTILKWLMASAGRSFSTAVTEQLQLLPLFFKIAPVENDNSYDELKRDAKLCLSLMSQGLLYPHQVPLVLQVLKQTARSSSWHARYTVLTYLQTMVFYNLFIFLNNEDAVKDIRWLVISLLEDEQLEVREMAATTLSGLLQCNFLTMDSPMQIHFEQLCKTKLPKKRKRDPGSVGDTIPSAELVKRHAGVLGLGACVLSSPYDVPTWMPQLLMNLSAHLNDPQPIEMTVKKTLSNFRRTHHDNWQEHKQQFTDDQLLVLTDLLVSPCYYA
inactive: [1] -0.006 | [2] -0.035 | [3] -0.051 | [4] 0.025 | [5] -0.027 | [6] 0.037 | [7] -0.023 | [8] 0.067 | [9] 0.066 | [10] -0.029 | [11] -0.023 | [12] -0.091 | [13] 0.005 | [14] -0.123 | [15] -0.045 | [16] -0.03 | [17] -0.071 | [18] 0.037 | [19] 0.044 | [20] -0.045

PCLAF (UniProt Q15004)
Sequence of UniProt Q15004 (Q15004 whole entry, looked up): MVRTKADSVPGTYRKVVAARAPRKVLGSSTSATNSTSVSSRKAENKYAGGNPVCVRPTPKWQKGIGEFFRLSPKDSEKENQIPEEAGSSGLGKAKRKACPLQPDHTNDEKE
inactive: [1] 0.057 | [2] 0.057 | [3] 0.138 | [4] 0.08 | [5] -0.094 | [6] 0.076 | [7] -0.094 | [8] -0.161 | [9] -0.046 | [10] 0.093 | [11] -0.115 | [12] 0.158 | [13] -0.172 | [14] 0.066 | [15] -0.035 | [16] -0.018 | [17] -0.057 | [18] -0.162 | [19] 0.033 | [20] -0.015

PPIL1 (UniProt Q9Y3C6)
Sequence of UniProt Q9Y3C6 (Q9Y3C6 whole entry, looked up): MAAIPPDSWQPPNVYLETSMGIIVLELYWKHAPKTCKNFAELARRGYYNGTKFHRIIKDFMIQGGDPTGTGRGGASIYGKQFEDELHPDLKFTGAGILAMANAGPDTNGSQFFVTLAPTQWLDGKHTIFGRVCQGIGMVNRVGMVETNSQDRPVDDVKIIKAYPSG
inactive: [1] -0.007 | [2] -0.088 | [3] 0.096 | [4] -0.016 | [5] 0.042 | [6] 0.09 | [7] 0.056 | [8] -0.062 | [9] 0.052 | [10] -0.042 | [11] -0.079 | [12] 0.05 | [13] -0.008 | [14] -0.015 | [15] -0.078 | [16] 0.12 | [17] -0.023 | [18] -0.017 | [19] -0.051 | [20] -0.028

PARG (UniProt Q86W56)
inactive: [1] 0.003 | [2] -0.102 | [3] -0.19 | [4] 0.051 | [5] -0.113 | [6] -0.068 | [7] 0.044 | [8] 0.115 | [9] 0.034 | [10] -0.025 | [11] 0.065 | [12] -0.057 | [13] 0.048 | [14] -0.093 | [15] -0.114 | [16] 0.013 | [17] 0.023 | [18] 0.094 | [19] 0.013 | [20] -0.023

PSMD3 (UniProt O43242)
inactive: [1] -0.06 | [2] -0.015 | [3] 0.022 | [4] 0.016 | [5] 0.007 | [6] 0.083 | [7] 0.037 | [8] 0.051 | [9] 0.031 | [10] 0.003 | [11] -0.058 | [12] 0.061 | [13] 0.021 | [14] 0.003 | [15] -0.075 | [16] -0.089 | [17] -0.035 | [18] -0.011 | [19] 0.061 | [20] -0.023

PRKCE (UniProt Q02156)
active: [2] -0.425
inactive: [1] -0.02 | [3] -0.143 | [4] -0.052 | [5] 0.075 | [6] -0.133 | [7] -0.043 | [8] 0.006 | [9] 0.037 | [10] -0.06 | [11] -0.024 | [12] -0.082 | [13] 0 | [14] -0.085 | [15] -0.078 | [16] 0.012 | [17] 0.029 | [18] -0.104 | [19] 0.025 | [20] 0.099
